# Assay results as given in PubChem BioAssay (EPA / NIEHS).
# Results filed as inconclusive are left out. Activity calls are given as the source filed them. Rule for the calls, unless noted: active = hit-call score of the fitted dose curve at least 0.9, where 1 is the maximum; inactive = score below 0.9.
# Target: human Retinoid X Receptor beta (RXRb), RXRB (gene 6257) (UniProt P28702)
# Assay: ATG_RXRb_TRANS: Attagene TRANS-FACTORIAL HepG2 Assay for human Retinoid X Receptor beta (RXRb) (AID 2283013; active = hit-call score of the fitted dose curve at least 0.9, where 1 is the maximum)
# Settings: not given
# In short: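 Multiplexed TRANS reporter assay in HepG2; 24 h dosing; reporter mRNA by RT-PCR/CE fluorescence; gain-of-signal relative to DMSO.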
# Sequence of E-selectin (Homo sapiens) (P16581 whole entry, looked up): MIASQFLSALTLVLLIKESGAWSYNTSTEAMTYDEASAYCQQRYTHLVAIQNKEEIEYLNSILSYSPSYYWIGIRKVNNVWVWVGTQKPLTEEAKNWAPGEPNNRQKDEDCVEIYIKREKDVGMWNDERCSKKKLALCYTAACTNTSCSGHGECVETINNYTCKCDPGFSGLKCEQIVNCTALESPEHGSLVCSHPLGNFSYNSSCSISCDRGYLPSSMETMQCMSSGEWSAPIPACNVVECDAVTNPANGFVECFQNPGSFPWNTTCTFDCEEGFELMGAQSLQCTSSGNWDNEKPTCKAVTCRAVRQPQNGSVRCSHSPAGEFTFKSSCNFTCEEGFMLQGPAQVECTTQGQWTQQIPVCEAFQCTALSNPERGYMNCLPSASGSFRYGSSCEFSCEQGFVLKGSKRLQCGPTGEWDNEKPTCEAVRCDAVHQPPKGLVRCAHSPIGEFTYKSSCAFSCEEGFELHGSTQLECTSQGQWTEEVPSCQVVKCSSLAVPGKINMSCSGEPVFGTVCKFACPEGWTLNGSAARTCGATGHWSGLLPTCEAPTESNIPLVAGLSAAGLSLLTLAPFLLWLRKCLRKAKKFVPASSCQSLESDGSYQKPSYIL
# Sequence of human Retinoid X Receptor beta (RXRb), RXRB (gene 6257) (P28702 whole entry, looked up): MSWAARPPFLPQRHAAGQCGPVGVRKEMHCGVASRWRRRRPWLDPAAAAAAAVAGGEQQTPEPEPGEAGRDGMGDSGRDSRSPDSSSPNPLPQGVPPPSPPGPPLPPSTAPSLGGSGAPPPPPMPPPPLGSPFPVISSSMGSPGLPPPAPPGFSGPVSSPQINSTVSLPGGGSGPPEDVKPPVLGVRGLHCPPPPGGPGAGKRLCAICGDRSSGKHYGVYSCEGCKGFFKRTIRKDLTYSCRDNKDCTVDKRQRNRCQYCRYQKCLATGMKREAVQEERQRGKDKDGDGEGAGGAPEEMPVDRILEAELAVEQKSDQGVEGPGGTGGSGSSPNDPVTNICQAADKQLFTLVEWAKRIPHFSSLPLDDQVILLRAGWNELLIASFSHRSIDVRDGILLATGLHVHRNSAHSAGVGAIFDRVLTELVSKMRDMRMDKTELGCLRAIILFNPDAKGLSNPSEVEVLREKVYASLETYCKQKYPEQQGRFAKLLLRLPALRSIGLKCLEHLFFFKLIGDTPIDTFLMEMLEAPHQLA
Structure (SMILES),outcome,AC50
O=C1OC(=O)C2C3C=CC(C3)C12 (stereo unspecified),inactive,
CC(=O)OCCC(C)C,inactive,
CC1(C)C(=O)N(Br)C(=O)N1Br,inactive,
COCCOc1cc2cc(C(=O)NC3CCN(C(C)C)CC3)n(CC(=O)Nc3ccc(Cl)cn3)c2cn1,inactive,
CC(=O)OC[C@H]1O[C@@](COC(C)=O)(O[C@H]2O[C@H](COC(C)=O)[C@@H](OC(C)=O)[C@H](OC(C)=O)[C@H]2OC(C)=O)[C@@H](OC(C)=O)[C@@H]1OC(C)=O,inactive,
O=C(CCCCCCCCc1cccnc1)N1CCC(C=C(c2ccccc2)c2ccccc2)CC1,inactive,
CC[C@H](C)C(=O)O[C@H]1C[C@@H](C)C=C2C=C[C@H](C)[C@H](CC[C@@H]3C[C@@H](O)CC(=O)O3)[C@H]21,inactive,
CCCCCCCCCCCCCCCO,,27.5 µM (active)
C=CC(=C)CCC=C(C)C,inactive,
CC(C)CC(C)(O)C#CC(C)(O)CC(C)C (stereo unspecified),inactive,
CCCC(=O)OCC,inactive,
Cn1c(=O)cc(Oc2ccc(F)cc2F)c2cnc(NCC(C)(C)O)nc21,inactive,
CCCCCCc1ccc(O)cc1O,,24.2 µM (active)
CN(C)c1ccc(N=NS(=O)(=O)O)cc1,inactive,
O=C(O)c1cc(N=Nc2ccc(S(=O)(=O)Nc3ccccn3)cc2)ccc1O,inactive,
Cn1c(=O)c2c(ncn2C)n(C)c1=O,inactive,

# Target: human Thyroid Receptor alpha (THRa1), THRA (gene 7067) (UniProt P10827)
# Sequence (P10827 whole entry, looked up): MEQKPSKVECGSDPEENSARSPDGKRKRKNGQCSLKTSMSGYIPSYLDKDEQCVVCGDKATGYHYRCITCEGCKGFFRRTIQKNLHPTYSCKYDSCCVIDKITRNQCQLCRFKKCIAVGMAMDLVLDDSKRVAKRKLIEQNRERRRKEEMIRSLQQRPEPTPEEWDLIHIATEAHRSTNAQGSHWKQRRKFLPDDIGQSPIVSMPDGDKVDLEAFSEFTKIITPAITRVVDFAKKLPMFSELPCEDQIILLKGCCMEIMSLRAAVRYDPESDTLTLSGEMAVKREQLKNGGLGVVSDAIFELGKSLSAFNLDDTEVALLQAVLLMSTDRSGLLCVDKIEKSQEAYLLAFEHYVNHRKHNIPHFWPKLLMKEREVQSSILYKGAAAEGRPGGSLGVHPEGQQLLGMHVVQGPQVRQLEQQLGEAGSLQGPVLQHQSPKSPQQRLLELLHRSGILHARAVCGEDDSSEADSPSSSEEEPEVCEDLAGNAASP
# Assay: ATG_THRa1_TRANS: Attagene TRANS-FACTORIAL HepG2 Assay for human Thyroid Receptor alpha (THRa1) (AID 2283014; active = hit-call score of the fitted dose curve at least 0.9, where 1 is the maximum)
# Settings: not given
# In short: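 Transient HepG2 transfection, NR-Gal4 chimera driving GAL4-UAS reporters; 24 h compound exposure; total RNA, oligo(dT) RT, PCR, fluorescent primer extension, capillary electrophoresis. Upward direction vs DMSO control.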
row,Structure (SMILES),outcome
1,COc1cccc(-c2ccc(/C=C\CN3CCCCCC3)cc2Cl)c1,inactive
2,O=C1CCC(N2C(=O)c3ccccc3C2=O)C(=O)N1 (stereo unspecified),inactive
3,On1ccccc1=S,inactive
4,CCOCCOCCOCCO,inactive
5,O=c1n(CC2CO2)c(=O)n(CC2CO2)c(=O)n1CC1CO1 (stereo unspecified),inactive
6,CCOc1cccc(-n2cc(C(=O)N3CCN(c4cc(C(=O)O)c5ccccc5c4)CC3)nc2-c2ccc(C)cc2)c1,inactive
7,CC(C)CC(C)(O)C#CC(C)(O)CC(C)C (stereo unspecified),inactive
8,Cn1c(=O)cc(Oc2ccc(F)cc2F)c2cnc(NCC(C)(C)O)nc21,inactive
9,CN(C)c1ccc(N=NS(=O)(=O)O)cc1,inactive
10,Nc1nc2ncc(CNc3ccc(C(=O)N[C@@H](CCC(=O)O)C(=O)O)cc3)nc2c(=O)[nH]1,inactive

# Read-out: E-selectin (Homo sapiens) (UniProt P16581)
# Assay: BSK_3C_Eselectin: BioMAP Diversity Plus: 3C Assay for Eselectin Biomarker Activity (AID 2283015);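 for outcome: cell surface E-selectin protein quantified by ELISA 24 h after dosing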
# Settings: primary human endothelial cells (HUVEC); actives raise or lower the signal
# In short: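 HUVEC, 3C stimulation; compound exposure 24 h; E-selectin by ELISA; gain- or loss-of-signal fitted bidirectionally vs DMSO baseline.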
Structure (SMILES),AC50,outcome
COc1cccc(-c2ccc(/C=C\CN3CCCCCC3)cc2Cl)c1,28.6 µM (active),
O=C1CCC(N2C(=O)c3ccccc3C2=O)C(=O)N1 (stereo unspecified),,inactive
On1ccccc1=S,18.3 µM (active),
O=C1OC(=O)C2C3C=CC(C3)C12 (stereo unspecified),,inactive
CCOCCOCCOCCO,,inactive
CC(=O)OCCC(C)C,,inactive
CC1(C)C(=O)N(Br)C(=O)N1Br,,inactive
COCCOc1cc2cc(C(=O)NC3CCN(C(C)C)CC3)n(CC(=O)Nc3ccc(Cl)cn3)c2cn1,,inactive
CC(=O)OC[C@H]1O[C@@](COC(C)=O)(O[C@H]2O[C@H](COC(C)=O)[C@@H](OC(C)=O)[C@H](OC(C)=O)[C@H]2OC(C)=O)[C@@H](OC(C)=O)[C@@H]1OC(C)=O,,inactive
O=C(CCCCCCCCc1cccnc1)N1CCC(C=C(c2ccccc2)c2ccccc2)CC1,19.4 µM (active),
CC[C@H](C)C(=O)O[C@H]1C[C@@H](C)C=C2C=C[C@H](C)[C@H](CC[C@@H]3C[C@@H](O)CC(=O)O3)[C@H]21,31.6 µM (active),
O=c1n(CC2CO2)c(=O)n(CC2CO2)c(=O)n1CC1CO1 (stereo unspecified),16.1 µM (active),
COC(=O)CC(=O)OC,,inactive
CCCCCCCCCCCCCCCO,26.9 µM (active),
CC(C)=CCC/C(C)=C\CO,,inactive
C=CC(=C)CCC=C(C)C,,inactive
CC1=CC(=O)CC(C)(C)C1,,inactive
CCOc1cccc(-n2cc(C(=O)N3CCN(c4cc(C(=O)O)c5ccccc5c4)CC3)nc2-c2ccc(C)cc2)c1,,inactive
CC(C)CC(C)(O)C#CC(C)(O)CC(C)C (stereo unspecified),,inactive
Cc1ccc(O)cc1,,inactive
CCCC(=O)OCC,,inactive
Cn1c(=O)cc(Oc2ccc(F)cc2F)c2cnc(NCC(C)(C)O)nc21,,inactive
CCCCCCc1ccc(O)cc1O,30.8 µM (active),
CN(C)c1ccc(N=NS(=O)(=O)O)cc1,,inactive
CCC(C)(C)C(=O)O[C@H]1C[C@@H](C)C=C2C=C[C@H](C)[C@H](CC[C@@H]3C[C@@H](O)CC(=O)O3)[C@H]21,30.2 µM (active),
Nc1nc2ncc(CNc3ccc(C(=O)N[C@@H](CCC(=O)O)C(=O)O)cc3)nc2c(=O)[nH]1,,inactive
Fc1ccccc1[C@@H](F)COC1CCC(Nc2ncnc3[nH]ncc23)CC1 (stereo partly specified),,inactive
O=C(O)c1cc(N=Nc2ccc(S(=O)(=O)Nc3ccccn3)cc2)ccc1O,,inactive
CCn1nc(Cc2ccccc2)cc1C1CCN(C[C@H]2C[C@H](N(C)[C@@H](C(=O)O)C(C)C)C[C@@H]2c2cccc(F)c2)CC1,,inactive
Cn1c(=O)c2c(ncn2C)n(C)c1=O,,inactive

# Read-out: Interleukin-1 alpha (IL1a), IL1A (gene 3552)
# Assay: BSK_BE3C_IL1a: BioMAP Diversity Plus: BE3C Assay for Interleukin-1 alpha (IL1a) Biomarker Activity (AID 2283016)
# Settings: primary human bronchial epithelial cells; actives raise or lower the signal
# In short: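 Cultures of primary human bronchial epithelial cells receive test chemical. After 24 h, IL-1a is quantified by ELISA, while parallel wells are fixed in TCA and SRB-stained for total protein. Changes in either direction are fitted relative to DMSO.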
Structure (SMILES),AC50,outcome
COc1cccc(-c2ccc(/C=C\CN3CCCCCC3)cc2Cl)c1,29 µM (active),
O=C1CCC(N2C(=O)c3ccccc3C2=O)C(=O)N1 (stereo unspecified),,inactive
On1ccccc1=S,4.99 µM (active),
O=C1OC(=O)C2C3C=CC(C3)C12 (stereo unspecified),,inactive
CCOCCOCCOCCO,,inactive
CC(=O)OCCC(C)C,,inactive
CC1(C)C(=O)N(Br)C(=O)N1Br,,inactive
COCCOc1cc2cc(C(=O)NC3CCN(C(C)C)CC3)n(CC(=O)Nc3ccc(Cl)cn3)c2cn1,,inactive
CC(=O)OC[C@H]1O[C@@](COC(C)=O)(O[C@H]2O[C@H](COC(C)=O)[C@@H](OC(C)=O)[C@H](OC(C)=O)[C@H]2OC(C)=O)[C@@H](OC(C)=O)[C@@H]1OC(C)=O,,inactive
O=C(CCCCCCCCc1cccnc1)N1CCC(C=C(c2ccccc2)c2ccccc2)CC1,27.3 µM (active),
CC[C@H](C)C(=O)O[C@H]1C[C@@H](C)C=C2C=C[C@H](C)[C@H](CC[C@@H]3C[C@@H](O)CC(=O)O3)[C@H]21,33.6 µM (active),
O=c1n(CC2CO2)c(=O)n(CC2CO2)c(=O)n1CC1CO1 (stereo unspecified),,inactive
COC(=O)CC(=O)OC,,inactive
CCCCCCCCCCCCCCCO,,inactive
CC(C)=CCC/C(C)=C\CO,,inactive
C=CC(=C)CCC=C(C)C,,inactive
CC1=CC(=O)CC(C)(C)C1,,inactive
CCOc1cccc(-n2cc(C(=O)N3CCN(c4cc(C(=O)O)c5ccccc5c4)CC3)nc2-c2ccc(C)cc2)c1,29.2 µM (active),
CC(C)CC(C)(O)C#CC(C)(O)CC(C)C (stereo unspecified),,inactive
Cc1ccc(O)cc1,,inactive
CCCC(=O)OCC,,inactive
Cn1c(=O)cc(Oc2ccc(F)cc2F)c2cnc(NCC(C)(C)O)nc21,,inactive
CCCCCCc1ccc(O)cc1O,33 µM (active),
CN(C)c1ccc(N=NS(=O)(=O)O)cc1,,inactive
CCC(C)(C)C(=O)O[C@H]1C[C@@H](C)C=C2C=C[C@H](C)[C@H](CC[C@@H]3C[C@@H](O)CC(=O)O3)[C@H]21,33.1 µM (active),
Nc1nc2ncc(CNc3ccc(C(=O)N[C@@H](CCC(=O)O)C(=O)O)cc3)nc2c(=O)[nH]1,,inactive
Fc1ccccc1[C@@H](F)COC1CCC(Nc2ncnc3[nH]ncc23)CC1 (stereo partly specified),,inactive
O=C(O)c1cc(N=Nc2ccc(S(=O)(=O)Nc3ccccn3)cc2)ccc1O,,inactive
CCn1nc(Cc2ccccc2)cc1C1CCN(C[C@H]2C[C@H](N(C)[C@@H](C(=O)O)C(C)C)C[C@@H]2c2cccc(F)c2)CC1,,inactive
Cn1c(=O)c2c(ncn2C)n(C)c1=O,,inactive
